Results published in ChEMBL document CHEMBL3433997, “St. Jude Leishmania screening dataset” (2016).
Several values for one entry are separate records, joined by “and”; a condition that tells them apart may be missing. Identical values can stand only once.

What follows are compounds tested against Solute carrier family 2, facilitated glucose transporter member 1 (Homo sapiens) (UniProt P11166) (assay: ST_JUDE_LEISH: Cytotoxicity at 2uM final concentration against transgenic Leishmania Mexicana promastigotes LmGLUT1 that are glucose transport deficient and complemented with the human glucose transporter GLUT1. Activity is measured by DNA content using SYBR green in vitro).
Sequence of Solute carrier family 2, facilitated glucose transporter member 1 (Homo sapiens) (P11166 whole entry): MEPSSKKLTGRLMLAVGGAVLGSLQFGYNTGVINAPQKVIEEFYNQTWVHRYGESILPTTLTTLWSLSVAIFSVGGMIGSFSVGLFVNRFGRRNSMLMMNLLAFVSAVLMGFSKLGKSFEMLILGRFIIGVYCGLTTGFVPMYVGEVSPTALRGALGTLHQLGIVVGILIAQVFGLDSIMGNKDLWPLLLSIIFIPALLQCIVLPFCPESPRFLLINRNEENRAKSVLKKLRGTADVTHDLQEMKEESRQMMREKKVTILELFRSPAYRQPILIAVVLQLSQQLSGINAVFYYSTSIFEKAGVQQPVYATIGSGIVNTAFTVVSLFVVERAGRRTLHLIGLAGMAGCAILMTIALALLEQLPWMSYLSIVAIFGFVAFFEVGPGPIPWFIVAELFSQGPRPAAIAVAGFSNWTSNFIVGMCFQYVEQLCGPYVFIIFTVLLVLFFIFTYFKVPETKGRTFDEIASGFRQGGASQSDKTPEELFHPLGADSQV
Type: functional
`CC(=O)C1(c2ccccc2)CCN(CCC2(c3ccc(Cl)c(Cl)c3)CN(C(=O)Nc3cccc(C(F)(F)F)c3)CCO2)CC1` (stereo not drawn) gave an inhibition of 7.51%.
`CS(=O)(=O)Nc1ccc2[nH]cc(C3CC4CCC(C3)N4CC3CCC(NC(=O)/C=C/c4ccc(Cl)c(Cl)c4)CC3)c2c1` (stereo not drawn) gave an inhibition of 5.91%.
Work on `COC(=O)c1ccc(CC(C)NCC(O)c2cccc(SC(F)(F)F)c2)cc1` (stereo not drawn) yielded an inhibition of 2.85%.
`CC[C@H]1CN2CCc3cc(OC)c(OC)cc3[C@@H]2C[C@@H]1C[C@H]1NCCc2cc(OC)c(OC)cc21` gave an inhibition of 96.8%.
`CC[C@H]1CN2CC[C@H]1C[C@H]2[C@H](O)c1cc(-c2ccc3ccccc3c2)nc2ccc(OC)cc12` was tested, and the inhibition was 10%.
`CC(Cc1ccc(C(C)(C)C)cc1)NCC(O)c1ccccc1` (stereo not drawn) was tested, and the inhibition was 2.91%.
Compound `O=C(/C=C/c1cc(F)c(F)cc1F)N1CCC(CN2CCC(c3c[nH]c4ccccc34)CC2)CC1` has an inhibition of 0.47%.
`CC[C@H]1CN2CC[C@@H]1C[C@H]2[C@H](O)c1cc(-c2cccnc2)nc2ccc(OC)cc12` showed an inhibition of 4.01%.
`CC(Cc1ccc(SCCSc2ccccc2)cc1)NCC(O)c1cccc(Cl)c1` (stereo not drawn) gave an inhibition of 0.69%.
Compound `C#CCOc1ccc(CC(C)NCC(O)c2cccc(C(F)(F)F)c2)cc1` (stereo not drawn) has an inhibition of 0.24%.
With `Cc1ccc(/C=C/C(=O)NC2CCC(CN3CCC(c4c[nH]c5ccccc45)CC3)CC2)cc1C` (stereo not drawn) the inhibition was 3.87% and 0.74%.
In the case of `O=C(Nc1cc(C(F)(F)F)cc(C(F)(F)F)c1)N1CCC(CN2CCC(c3c[nH]c4ccccc34)CC2)CC1`, the inhibition is reported as 2.61%.
With `CCCCCc1cc(O)c2c(c1)OC(C)(C)CC2C1=CCN(Cc2ccccc2)CC1` (stereo not drawn) the inhibition was 2.07%.
In the case of `C[C@H](Cc1ccc(OCCCCCCOc2ccccc2)cc1)NC[C@H](O)c1cccc(Cl)c1`, the inhibition is reported as -0.31%.
With `O=C(/C=C/c1ccc(C(F)(F)F)cc1)NC1CCC(CN2CCC(c3c[nH]c4ccccc34)CC2)CC1` (stereo not drawn) the inhibition was 5.55% and -0.04%.
Compound `CCC1(C)N=C(N)N=C(N)N1c1ccc(Cl)cc1` (stereo not drawn) has an inhibition of 3.87%.
Compound `COC(=O)CN(C(=O)/C=C/c1ccc(Cl)c(Cl)c1)C1CCC(CN2CCC(c3c[nH]c4ccccc34)CC2)CC1` (stereo not drawn) has an inhibition of 1.07%.
Work on `CC(Cc1ccc(OCc2ccccc2)cc1)NCC(O)c1cccc(Cl)c1` (stereo not drawn) yielded an inhibition of 5.48%.
For `COc1ccc(OC)c(C(O)C(C)NCc2cc(Cl)ccc2O)c1` (stereo not drawn), the inhibition was 0.78%.
`CN1CC=C(c2c[nH]c3ccc(Oc4ccccc4)cc23)CC1` gave an inhibition of 0.93%.
With `O=C1c2ccccc2CCC1CCN1CC=C(c2c[nH]c3ccccc23)CC1` (stereo not drawn) the inhibition was 2.89%.
`COc1ccc2[nH]cc(C3=CCN(Cc4ccccc4)CC3)c2c1` was tested, and the inhibition was 3.41%.
Compound `Cc1[nH]c2ccccc2c1C1=CCN(CCCCC2(C)C(=O)Nc3cccc(F)c32)CC1` (stereo not drawn) has an inhibition of 0.46%.
For `Cc1ccc2c(C3=CCN(CCCCC4(C)C(=O)Nc5c(F)cccc54)CC3)c(C)[nH]c2c1` (stereo not drawn), the inhibition was 2.71%.
For `COc1ccc(C[C@@H](C)NC[C@H](O)c2cccc(Cl)c2)cc1F`, the inhibition was 0.83% and 1.3%.
For `O=C(/C=C/c1cccc(F)c1)NC1CCC(CN2CCC(c3c[nH]c4ccccc34)CC2)CC1` (stereo not drawn), the inhibition was 2.52% and 1.33%.
In the case of `CCCN(CC(=O)NCCc1ccccc1)c1ccc(C#N)c2ccccc12`, the inhibition is reported as 2.23%.
In the case of `CC[C@H]1CN2CC[C@@H]1C[C@H]2[C@H](O)c1cc(N2CCOCC2)nc2ccc(OC)cc12`, the inhibition is reported as -1.11%.
Compound `COC(=O)/C=C/c1ccc(CC(C)NCC(O)c2cccc(Br)c2)cc1` (stereo not drawn) has an inhibition of 1.85%.
Compound `O=C(NC1CCC(CN2CCC(c3c[nH]c4ccccc34)CC2)CC1)c1cn(Cc2ccccc2)c2ccccc12` (stereo not drawn) has an inhibition of 0.71%.
In the case of `CCCCCC(C)C(C)c1cc(O)c2c(c1)OC(C)(C)c1cnccc1-2` (stereo not drawn), the inhibition is reported as -1.41%.
Compound `COc1ccc(F)cc1-c1csc(N(c2ccc(F)cc2)C2CCNCC2)n1` has an inhibition of 1.56%.
With `CC(=O)N(Cc1cccc(-c2cccc(CNCCc3ccccc3)c2)c1)C1CCN(Cc2ccccc2)CC1` the inhibition was -0.27%.
`COC(=O)c1ccc(CC(C)NCC(O)c2cccc(OC(F)(F)F)c2)cc1` (stereo not drawn) gave an inhibition of 0.35%.
Work on `O=C(/C=C/c1cc(C(F)(F)F)ccc1F)NC1CCC(CN2CCC(c3c[nH]c4ccccc34)CC2)CC1` (stereo not drawn) yielded an inhibition of 6.52%.
`CC[C@@]1(O)C(=O)OCc2c1cc1n(c2=O)Cc2c-1nc1cc3c(cc1c2CN1CCOCC1)OCO3` gave an inhibition of 51.3%.
`Cc1ccc(CC(C)NCC(O)c2cccc(C#N)c2)cc1` (stereo not drawn) gave an inhibition of 9.34%.
In the case of `Cn1nc(C(F)(F)F)cc1-c1ccc(C(=O)NC2CCC(CN3CCC(c4c[nH]c5ccccc45)CC3)CC2)s1` (stereo not drawn), the inhibition is reported as 6.48%.
In the case of `N#Cc1ccc(N(CC(=O)NCCc2ccc(F)cc2)CC2CC2)c2ccccc12`, the inhibition is reported as -0.35%.

The compounds below were run against Hexose transporter 1 (Plasmodium falciparum) (UniProt O97467) (assay: ST_JUDE_LEISH: Cytotoxicity at 2uM final concentration against transgenic Leishmania Mexicana promastigotes LmPfHT that are glucose transport deficient and complemented with the Plasmodium falciparum hexose transporter. Activity is measured by DNA content using SYBR green in vitro).
Type: functional
`CC(=O)C1(c2ccccc2)CCN(CCC2(c3ccc(Cl)c(Cl)c3)CN(C(=O)Nc3cccc(C(F)(F)F)c3)CCO2)CC1` (stereo not drawn) showed an inhibition of 4.19%.
With `CS(=O)(=O)Nc1ccc2[nH]cc(C3CC4CCC(C3)N4CC3CCC(NC(=O)/C=C/c4ccc(Cl)c(Cl)c4)CC3)c2c1` (stereo not drawn) the inhibition was 5.37%.
For `COC(=O)c1ccc(CC(C)NCC(O)c2cccc(SC(F)(F)F)c2)cc1` (stereo not drawn), the inhibition was 4.05%.
In the case of `CC[C@H]1CN2CCc3cc(OC)c(OC)cc3[C@@H]2C[C@@H]1C[C@H]1NCCc2cc(OC)c(OC)cc21`, the inhibition is reported as 94%.
In the case of `CC[C@H]1CN2CC[C@H]1C[C@H]2[C@H](O)c1cc(-c2ccc3ccccc3c2)nc2ccc(OC)cc12`, the inhibition is reported as 4.9%.
With `CC(Cc1ccc(C(C)(C)C)cc1)NCC(O)c1ccccc1` (stereo not drawn) the inhibition was -0.46%.
Compound `O=C(/C=C/c1cc(F)c(F)cc1F)N1CCC(CN2CCC(c3c[nH]c4ccccc34)CC2)CC1` has an inhibition of 1.36%.
In the case of `CC[C@H]1CN2CC[C@@H]1C[C@H]2[C@H](O)c1cc(-c2cccnc2)nc2ccc(OC)cc12`, the inhibition is reported as 4.01%.
In the case of `CC(Cc1ccc(SCCSc2ccccc2)cc1)NCC(O)c1cccc(Cl)c1` (stereo not drawn), the inhibition is reported as -0.5%.
Compound `C#CCOc1ccc(CC(C)NCC(O)c2cccc(C(F)(F)F)c2)cc1` (stereo not drawn) has an inhibition of 0.36%.
In the case of `Cc1ccc(/C=C/C(=O)NC2CCC(CN3CCC(c4c[nH]c5ccccc45)CC3)CC2)cc1C` (stereo not drawn), the inhibition is reported as 3.35% and 0.58%.
`O=C(Nc1cc(C(F)(F)F)cc(C(F)(F)F)c1)N1CCC(CN2CCC(c3c[nH]c4ccccc34)CC2)CC1` was tested, and the inhibition was 3.46%.
Work on `CCCCCc1cc(O)c2c(c1)OC(C)(C)CC2C1=CCN(Cc2ccccc2)CC1` (stereo not drawn) yielded an inhibition of 2.23%.
`C[C@H](Cc1ccc(OCCCCCCOc2ccccc2)cc1)NC[C@H](O)c1cccc(Cl)c1` was tested, and the inhibition was -0.04%.
With `O=C(/C=C/c1ccc(C(F)(F)F)cc1)NC1CCC(CN2CCC(c3c[nH]c4ccccc34)CC2)CC1` (stereo not drawn) the inhibition was 5.47% and -0.38%.
`CCC1(C)N=C(N)N=C(N)N1c1ccc(Cl)cc1` (stereo not drawn) gave an inhibition of -0.9%.
For `COC(=O)CN(C(=O)/C=C/c1ccc(Cl)c(Cl)c1)C1CCC(CN2CCC(c3c[nH]c4ccccc34)CC2)CC1` (stereo not drawn), the inhibition was 4.03%.
With `CC(Cc1ccc(OCc2ccccc2)cc1)NCC(O)c1cccc(Cl)c1` (stereo not drawn) the inhibition was 3.61%.
`COc1ccc(OC)c(C(O)C(C)NCc2cc(Cl)ccc2O)c1` (stereo not drawn) showed an inhibition of 1.14%.
Work on `CN1CC=C(c2c[nH]c3ccc(Oc4ccccc4)cc23)CC1` yielded an inhibition of 6.03%.
Compound `O=C1c2ccccc2CCC1CCN1CC=C(c2c[nH]c3ccccc23)CC1` (stereo not drawn) has an inhibition of 3.52%.
With `COc1ccc2[nH]cc(C3=CCN(Cc4ccccc4)CC3)c2c1` the inhibition was 2.34%.
`Cc1[nH]c2ccccc2c1C1=CCN(CCCCC2(C)C(=O)Nc3cccc(F)c32)CC1` (stereo not drawn) was tested, and the inhibition was -0.62%.
Compound `Cc1ccc2c(C3=CCN(CCCCC4(C)C(=O)Nc5c(F)cccc54)CC3)c(C)[nH]c2c1` (stereo not drawn) has an inhibition of 1.48%.
With `COc1ccc(C[C@@H](C)NC[C@H](O)c2cccc(Cl)c2)cc1F` the inhibition was 3.32% and 5.02%.
`O=C(/C=C/c1cccc(F)c1)NC1CCC(CN2CCC(c3c[nH]c4ccccc34)CC2)CC1` (stereo not drawn) was tested, and the inhibition was -0.05% and 2.1%.
Work on `CCCN(CC(=O)NCCc1ccccc1)c1ccc(C#N)c2ccccc12` yielded an inhibition of 1.5%.
`CC[C@H]1CN2CC[C@@H]1C[C@H]2[C@H](O)c1cc(N2CCOCC2)nc2ccc(OC)cc12` was tested, and the inhibition was -1.44%.
In the case of `COC(=O)/C=C/c1ccc(CC(C)NCC(O)c2cccc(Br)c2)cc1` (stereo not drawn), the inhibition is reported as 0.16%.
Compound `O=C(NC1CCC(CN2CCC(c3c[nH]c4ccccc34)CC2)CC1)c1cn(Cc2ccccc2)c2ccccc12` (stereo not drawn) has an inhibition of 1.32%.
Compound `CCCCCC(C)C(C)c1cc(O)c2c(c1)OC(C)(C)c1cnccc1-2` (stereo not drawn) has an inhibition of 0.7%.
`COc1ccc(F)cc1-c1csc(N(c2ccc(F)cc2)C2CCNCC2)n1` was tested, and the inhibition was 0.21%.
In the case of `CC(=O)N(Cc1cccc(-c2cccc(CNCCc3ccccc3)c2)c1)C1CCN(Cc2ccccc2)CC1`, the inhibition is reported as 1.94%.
Compound `COC(=O)c1ccc(CC(C)NCC(O)c2cccc(OC(F)(F)F)c2)cc1` (stereo not drawn) has an inhibition of 1.5%.
Compound `O=C(/C=C/c1cc(C(F)(F)F)ccc1F)NC1CCC(CN2CCC(c3c[nH]c4ccccc34)CC2)CC1` (stereo not drawn) has an inhibition of 5.67%.
For `CC[C@@]1(O)C(=O)OCc2c1cc1n(c2=O)Cc2c-1nc1cc3c(cc1c2CN1CCOCC1)OCO3`, the inhibition was 76.7%.
In the case of `Cc1ccc(CC(C)NCC(O)c2cccc(C#N)c2)cc1` (stereo not drawn), the inhibition is reported as 13.4%.
Compound `Cn1nc(C(F)(F)F)cc1-c1ccc(C(=O)NC2CCC(CN3CCC(c4c[nH]c5ccccc45)CC3)CC2)s1` (stereo not drawn) has an inhibition of 4.44%.
With `N#Cc1ccc(N(CC(=O)NCCc2ccc(F)cc2)CC2CC2)c2ccccc12` the inhibition was -0.59%.
